Data as given in PubChem BioAssay (NCI).
This is part of a sample that, as a whole, favours compounds with a hit. Of some 83,000 tested, about 20% had one in any assay.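 How to read the values: 0–100, growth inhibition (40 = 60% inhibited); 0, no net growth; -100 to 0, cell death (-40 = 40% of starting cells died; -100 = all dead).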 A number with no mark means an inactive call. Active and inactive are the calls of the source. How the source made its calls: active means growth percent below 10; inactive means the rest.

Test system: HS 578T breast
Assay: NCI-60 one-dose screen, 48 h (100 = growth as untreated, 0 = no growth, -100 = all killed)
Details: 10 µM unless noted

Row | SMILES | growth
1 | OCC1C2C=CC(C2)C1CO (centres undefined) | 104%
2 | Fc1ccc(Cc2ccc(F)cc2)cc1 | 114%
3 | O=c1ccc2cc3ccccc3cc2[nH]1 | 50.9%
4 | COc1ccc(-c2nn(-c3ccccc3)cc2/C=C/C(=O)OCc2cn(-c3ccc(F)c(Cl)c3)nn2)cc1 | 88%
5 | COc1ccccc1N1CCN(CCn2c(=O)c3c(c4ccccc4n3C)n(C)c2=O)CC1 | 98.5%
6 | CCCCCCCCCCNC(=O)CCl | 84.6%
7 | N=S(=O)(NC(=O)c1ccc(Cl)cc1Cl)c1ccc(Br)s1 (centres undefined) | 87.3%
8 | CCOC(=O)/C=C/C(=O)[C@H](CC(C)C)NC(=O)[C@H](Cc1ccccc1)NC(=O)OCc1ccccc1 | 93.4%
9 | COC1/C=C\OC2(C)Oc3c(C)c(O)c4c(O)c(c(CN(C)CCO)c(O)c4c3C2=O)NC(=O)/C(C)=C\C=C/C(C)C(O)C(C)C(O)C(C)C(OC(C)=O)C1C (centres undefined) | 104%
10 | COc1nc2c(cc1S(=O)(=O)c1ccccc1)CCc1c-2cnn1Cc1ccccc1 | 79.9%
11 | O=S(=O)(NCCCNc1cc(-c2cn(-c3ccccc3)nc2-c2ccccc2)ccn1)c1ccc(C(F)(F)F)cc1 | 61%
12 | N#CC1=C(N)Oc2c(ccc3ccccc23)C1c1cccs1 (centres undefined) | 22.3%
13 | CCN(CC)CCCNc1cc(OC)cc2nc3cc(Cl)ccc3nc12 | 23.3%
14 | O=C(CN1CCN(c2cc3c(cc2F)c(=O)c(C(=O)O)cn3C2CC2)CC1)Nc1nc(-c2ccc(Cl)cc2)cs1 | 32.2%
15 | O=C1CC(c2nc3ccccc3[nH]2)CN1C1CCCCC1 (centres undefined) | 102%
16 | COc1cc(OC)c(/C=C/c2cc[n+](C)c3ccccc23)c(OC)c1 | 18.8%
17 | CCCCCN(CCCCC)CCC[C@@H](C)[C@H]1CC[C@H]2[C@@H]3[C@H](OCCCN)C[C@@H]4C[C@H](OCCCN)CC[C@]4(C)[C@H]3C[C@H](OCCCN)[C@]12C | 66.9%
18 | COc1cc(OC)c(/C=C/S(=O)(=O)Cc2ccc(OC)c(N)n2)c(OC)c1 | 43.8%

Row | SMILES | growth
19 | CC(=O)C1=C(O)C=C2Oc3c(C(=O)/C=C/c4cc(C(F)(F)F)cc(C(F)(F)F)c4)c(O)c(C)c(O)c3[C@]2(C)C1=O | -12.2% (active)
20 | Cc1cc(Nc2nc(N3CCOCC3)nc3ccccc23)n[nH]1 | 16.3%
21 | COc1cc(OC)c(/C=C/C(=O)c2c(OC)cc(OC)cc2OC)c(OC)c1 | 52.6%
22 | c1ccc(CSc2ncnc3nc[nH]c23)nc1 | 121%
23 | C=C(CN1CCN(c2cccc(C(F)(F)F)n2)CC1)c1ccc(C(=O)Nc2ccccc2N)cc1 | 41.1%
24 | CN1CCOCCOCCOc2ccccc2NC(=O)c2nc(cnc2N)-c2ccc(cc2)S1(=O)=O | 66.4%
25 | COc1cc(/C=N/N(C)C)ccc1O | 87.3%
26 | O=C(/C=C/c1ccc(B(O)O)cc1)/C=C/c1ccc(B(O)O)cc1 | 4.54% (active)
27 | CCC(=O)OCc1cccc(OC)c1 | 101%
28 | COc1cnc2c(c1)C(=O)c1c-2n(CCCBr)c(=O)c2cc([N+](=O)[O-])ccc12 | 36.9%
29 | C/C(=C(/c1ccc(O)cc1)c1ccc(OCCN2CCCC2)cc1)c1ccccc1 | 66.8%
30 | CCCCCCCCCc1cc(CN2CCCCC2)c(O)c(CN2CCCCC2)c1 | 72.7%
31 | COc1cc(NC(N)=NCC(C)(C)COc2ccc(C(F)(F)F)cc2)cnc1C#N | 31.6%
32 | COc1ccc2nc(NC(=O)c3cccnc3Nc3cc(OC)c(OC)c(OC)c3)sc2c1 | 44.5%
33 | CCN(CC)CCC(=O)c1ccc(OC)c2ccccc12 | 95.9%
34 | COc1ccc(/C=C2\N=C3Sc4cc(Cl)ccc4C(=O)N3C2=O)cc1 | 102%
35 | Nc1c(C(=O)Nc2ccccc2)sc2nc3c(cc12)CN(CCc1ccccc1)CC3 | 89.1%
36 | CC(C)Oc1nc2c(c(=O)n(C)c(=O)n2C)n1C | 116%

Test system: NCI/ADR-RES ovarian
Assay: as above
Details: 10 µM unless noted

Row | SMILES | growth
37 | OCC1C2C=CC(C2)C1CO (centres undefined) | 104%
38 | Fc1ccc(Cc2ccc(F)cc2)cc1 | 101%
39 | O=c1ccc2cc3ccccc3cc2[nH]1 | 93%
40 | COc1ccc(-c2nn(-c3ccccc3)cc2/C=C/C(=O)OCc2cn(-c3ccc(F)c(Cl)c3)nn2)cc1 | 73.9%
41 | COc1ccccc1N1CCN(CCn2c(=O)c3c(c4ccccc4n3C)n(C)c2=O)CC1 | 100%
42 | CCCCCCCCCCNC(=O)CCl | 73%
43 | N=S(=O)(NC(=O)c1ccc(Cl)cc1Cl)c1ccc(Br)s1 (centres undefined) | 91.3%
44 | CCOC(=O)/C=C/C(=O)[C@H](CC(C)C)NC(=O)[C@H](Cc1ccccc1)NC(=O)OCc1ccccc1 | 89.6%
45 | COC1/C=C\OC2(C)Oc3c(C)c(O)c4c(O)c(c(CN(C)CCO)c(O)c4c3C2=O)NC(=O)/C(C)=C\C=C/C(C)C(O)C(C)C(O)C(C)C(OC(C)=O)C1C (centres undefined) | 103%
46 | COc1nc2c(cc1S(=O)(=O)c1ccccc1)CCc1c-2cnn1Cc1ccccc1 | 48.2%
47 | O=S(=O)(NCCCNc1cc(-c2cn(-c3ccccc3)nc2-c2ccccc2)ccn1)c1ccc(C(F)(F)F)cc1 | 46.2%
48 | N#CC1=C(N)Oc2c(ccc3ccccc23)C1c1cccs1 (centres undefined) | 14.5%
49 | CCN(CC)CCCNc1cc(OC)cc2nc3cc(Cl)ccc3nc12 | -50.2% (active)
50 | O=C(CN1CCN(c2cc3c(cc2F)c(=O)c(C(=O)O)cn3C2CC2)CC1)Nc1nc(-c2ccc(Cl)cc2)cs1 | 56.9%
51 | O=C1CC(c2nc3ccccc3[nH]2)CN1C1CCCCC1 (centres undefined) | 94.2%
52 | COc1cc(OC)c(/C=C/c2cc[n+](C)c3ccccc23)c(OC)c1 | 91.3%
53 | CCN(CC)c1ccc(CNc2cc(C)nc3ccc(OC)cc23)cc1 | 33.9%
54 | CCCCCN(CCCCC)CCC[C@@H](C)[C@H]1CC[C@H]2[C@@H]3[C@H](OCCCN)C[C@@H]4C[C@H](OCCCN)CC[C@]4(C)[C@H]3C[C@H](OCCCN)[C@]12C | 76%
55 | COc1cc(OC)c(/C=C/S(=O)(=O)Cc2ccc(OC)c(N)n2)c(OC)c1 | 10.2%

Row | SMILES | growth
56 | CC(=O)C1=C(O)C=C2Oc3c(C(=O)/C=C/c4cc(C(F)(F)F)cc(C(F)(F)F)c4)c(O)c(C)c(O)c3[C@]2(C)C1=O | -48.2% (active)
57 | Cc1cc(Nc2nc(N3CCOCC3)nc3ccccc23)n[nH]1 | 86.3%
58 | COc1cc(OC)c(/C=C/C(=O)c2c(OC)cc(OC)cc2OC)c(OC)c1 | 12.3%
59 | c1ccc(CSc2ncnc3nc[nH]c23)nc1 | 103%
60 | C=C(CN1CCN(c2cccc(C(F)(F)F)n2)CC1)c1ccc(C(=O)Nc2ccccc2N)cc1 | 1.99% (active)
61 | CN1CCOCCOCCOc2ccccc2NC(=O)c2nc(cnc2N)-c2ccc(cc2)S1(=O)=O | 43.5%
62 | COc1cc(/C=N/N(C)C)ccc1O | 107%
63 | O=C(/C=C/c1ccc(B(O)O)cc1)/C=C/c1ccc(B(O)O)cc1 | 91.7%
64 | CCC(=O)OCc1cccc(OC)c1 | 106%
65 | COc1cnc2c(c1)C(=O)c1c-2n(CCCBr)c(=O)c2cc([N+](=O)[O-])ccc12 | 11.6%
66 | C/C(=C(/c1ccc(O)cc1)c1ccc(OCCN2CCCC2)cc1)c1ccccc1 | 62.9%
67 | CCCCCCCCCc1cc(CN2CCCCC2)c(O)c(CN2CCCCC2)c1 | 58.3%
68 | CCCCN(CC)CCCCCCCCCCN1CCCc2cc(OC)ccc21 | 25.9%
69 | COc1cc(NC(N)=NCC(C)(C)COc2ccc(C(F)(F)F)cc2)cnc1C#N | 70.2%
70 | COc1ccc2nc(NC(=O)c3cccnc3Nc3cc(OC)c(OC)c(OC)c3)sc2c1 | 4.41% (active)
71 | CCN(CC)CCC(=O)c1ccc(OC)c2ccccc12 | 98.8%
72 | COc1ccc(/C=C2\N=C3Sc4cc(Cl)ccc4C(=O)N3C2=O)cc1 | 106%
73 | Nc1c(C(=O)Nc2ccccc2)sc2nc3c(cc12)CN(CCc1ccccc1)CC3 | 87.3%
74 | CC(C)Oc1nc2c(c(=O)n(C)c(=O)n2C)n1C | 98.1%
